Screening results (PubChem BioAssay)
This is a sample that favours compounds with a hit; in the whole collection about 2.4% have one here.
D2 antagonist: antagonizes the human D2 dopamine receptor. inhibition, % at 10 µM. P14416. 340,000 tested, 2% active. HEK293 TREx D2 cells, calcium flux, dopamine EC80; in the data active means inhibition above about 30%; inactive means below that, where a call was filed; further: 0% is about no effect
Target sequence (P14416 whole entry, looked up): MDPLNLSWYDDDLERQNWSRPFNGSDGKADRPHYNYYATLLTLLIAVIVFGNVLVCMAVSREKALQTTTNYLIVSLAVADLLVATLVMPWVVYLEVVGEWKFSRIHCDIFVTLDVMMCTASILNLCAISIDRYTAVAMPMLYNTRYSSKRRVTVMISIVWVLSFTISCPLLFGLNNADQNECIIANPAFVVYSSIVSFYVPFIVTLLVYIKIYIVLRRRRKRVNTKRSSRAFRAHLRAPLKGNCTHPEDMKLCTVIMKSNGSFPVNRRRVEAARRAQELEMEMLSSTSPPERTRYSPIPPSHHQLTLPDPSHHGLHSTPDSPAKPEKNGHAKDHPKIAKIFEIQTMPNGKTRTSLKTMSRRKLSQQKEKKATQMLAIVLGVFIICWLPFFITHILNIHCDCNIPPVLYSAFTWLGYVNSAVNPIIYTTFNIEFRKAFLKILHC
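Inhibition of EC80 dopamine-driven calcium flux, recorded kinetically, defines activity here; cells are a tetracycline-induced HEK293 T-REx line expressing force-coupled D2.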
D2 PAM-1: D2 dopamine receptor (human) potentiation; HEK293 T-REx D2, calcium flux, EC20 dopamine potentiation; potentiation, % at 10 µM; 340,000 tested, 0.34% active;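 active means potentiation over 3 SD above the plate norm, cut at about 30% in these data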; further: 0% is about no effect
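Primary screen. Calcium kinetics in induced HEK293 T-REx D2 cells: compound pre-addition 180 s, EC20 dopamine, 180 s more.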
D2 PAM-2: positive allosteric modulators of human D2 dopamine receptor | P14416 | DiscoveRx D2 beta-arrestin cells, luminescence, 90 min; 100% = 57 uM dopamine signal | potentiation, % (test concentration not listed) | 360,000 tested, 0.23% active | AID 624464; in the data active means potentiation above about 50%; inconclusive means mostly about 30% to 49%
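PathHunter beta-arrestin assay in DiscoveRx D2 cells. Compounds were added with an EC20 of dopamine (50 nM final) for 90 min at 37 deg C. Luminescence was read 1 h after detection reagent, with 57 uM dopamine as the EC100 control.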
D2 ag-1: D2 dopamine receptor (human) agonism. P14416. HEK293 T-REx D2 cells, calcium flux agonist mode. activation, % at 2 µM. 340,000 tested, 0.53% active;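 active means activation over 3 SD above normal in the single-dose calcium agonist read, cut at about 30% in these data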; further: 0% is about no effect
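Tetracycline-induced HEK293 T-REx cells with force-coupled D2 receptor, plated overnight at 30 C, loaded with no-wash calcium dye. After a 10 s baseline, compound was pin-added and calcium flux read kinetically for 180 s; calcium rises flagged agonists.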
D2 ag-2: human D2 receptor agonism in beta-arrestin assay | P14416 | DiscoveRx PathHunter D2 beta-arrestin, luminescence, 90 min; 100% = 57 uM dopamine signal | activation, % (concentration not given with the values) | 360,000 tested, 0.084% active; in the data active means activation above about 40%; inconclusive means between about 15% and that limit
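Agonist mode: compounds alone added to overnight-plated D2 PathHunter cells for 90 min at 37 C, with 57 uM final dopamine (EC100) defining full response. Beta-arrestin recruitment detected by chemiluminescent reagent, read after 1 h at ambient temperature.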
* hit, by the source's call.

How did O=C(c1ccc2c(c1)OCO2)N1CCC2(CC1)Oc1ccc(Cl)cc1C(=O)C21CC(c2ccccc2)=NO1 (configuration not stated) do in these assays?
D2 antagonist: 42.1*; D2 PAM-1: 7.4; D2 PAM-2: -10.8; D2 ag-1: 1.3; D2 ag-2: -2.1

How did CC1=CS/C(=C(/C#N)C(=O)NCc2ccco2)N1c1ccccc1 do in these assays?
D2 antagonist: 30.5*; D2 PAM-1: -0.5; D2 PAM-2: -6.7; D2 ag-1: -0.4; D2 ag-2: -4.7

What do the screens show for `CCN1CCN(c2nc(Nc3ccc(C)c(C)c3)nc(N)c2[N+](=O)[O-])CC1`?
D2 antagonist: 51.5*; D2 PAM-1: -21.9; D2 PAM-2: -15.2; D2 ag-1: -1.7; D2 ag-2: -5.9

How did Nc1nc(CN2CCN(Cc3ccccc3)CC2)nc(N2CCCc3ccccc32)n1 do in these assays?
D2 antagonist: 63.4*; D2 PAM-1: -22.7; D2 PAM-2: -6.3; D2 ag-1: 0.0; D2 ag-2: -1.8

How did NC(=Nc1ccccc1)Nc1ccccc1 do in these assays?
D2 antagonist: 55.8*; D2 PAM-1: -16.6; D2 PAM-2: -5.8; D2 ag-1: 79.1*; D2 ag-2: 9.1

What do the screens show for `Clc1ccc(CN2C3=NCCCN3c3ccccc32)cc1Cl`?
D2 antagonist: 75.5*; D2 PAM-1: 3.3; D2 PAM-2: -10.3; D2 ag-1: 1.1; D2 ag-2: 1.0

How did OCCC1CN(Cc2cc(F)ccc2F)CCN1CCCc1ccccc1 (configuration not stated) do in these assays?
D2 antagonist: 83.2*; D2 PAM-1: -35.5; D2 PAM-2: -5.8; D2 ag-1: -1.0; D2 ag-2: -7.0

How did COc1ccccc1N1CCN(C2CCCN(Cc3ccccc3OCCO)C2)CC1 (configuration not stated) do in these assays?
D2 antagonist: -3.5; D2 PAM-1: -12.7; D2 PAM-2: -19.3; D2 ag-1: 0.0; D2 ag-2: 5.8

How did CCC(=O)Nc1cccc(NC(=O)CSc2nnc(C3CC3)n2C)c1 do in these assays?
D2 antagonist: 30.9*; D2 PAM-1: 0.4; D2 PAM-2: 2.4; D2 ag-1: 0.3; D2 ag-2: -2.2

How did CCCCCN1C(C(=O)c2ccccc2)=C(NC(=O)c2ccccc2Cl)c2ccccc2S1(=O)=O do in these assays?
D2 PAM-1: 1.8; D2 ag-1: -0.3

What do the screens show for `COc1ccc(-c2nc3ccc(C)cn3c2Cc2ccccc2)cc1OC`?
D2 PAM-2: -12.1; D2 ag-2: -2.3

How did CC(=O)N(c1ccccc1)c1nc(C)cc(C)c1C#N do in these assays?
D2 antagonist: 35.3*; D2 PAM-1: -3.9; D2 PAM-2: -21.6; D2 ag-1: 1.4; D2 ag-2: -3.5

How did O=Cc1ccc2noc(-c3ccc(Cl)cc3)c2c1 do in these assays?
D2 PAM-2: 79.7*; D2 ag-2: inconclusive

Results for Cc1ccccc1CN1CCN(CCCc2ccccc2)C(CCO)C1 (configuration not stated) ?
D2 antagonist: 38.3*; D2 PAM-1: -21.7; D2 PAM-2: -25.8; D2 ag-1: 1.3; D2 ag-2: 4.9

How did CS(=O)(=O)N1CCc2cc(C(=O)N3CCCCC3)ccc21 do in these assays?
D2 antagonist: 4.4; D2 PAM-1: -5.3; D2 PAM-2: -4.3; D2 ag-1: 0.3; D2 ag-2: 2.4

Results for Clc1ccc(OCCOCCN2CCCCC2)c(Br)c1 ?
D2 antagonist: 76.9*; D2 PAM-1: -24.5; D2 PAM-2: 6.0; D2 ag-1: 0.9; D2 ag-2: 1.5

What do the screens show for `Cc1ccc(Nc2ccc(N3CCN(C(=O)c4ccc([N+](=O)[O-])cc4Cl)CC3)nn2)cc1`?
D2 ag-1: 5.6

How did Clc1ccc(CN2C3=NCCCN3c3ccccc32)cc1 do in these assays?
D2 antagonist: 3.3; D2 PAM-1: 6.1; D2 PAM-2: -6.2; D2 ag-1: 1.1; D2 ag-2: -9.6

What do the screens show for `CCC(C)NS(=O)(=O)c1ccc(NC(=O)c2ccc([N+](=O)[O-])cc2Cl)cc1` (configuration not stated)?
D2 antagonist: 37.3*; D2 PAM-1: 4.7; D2 PAM-2: -2.6; D2 ag-1: -2.0; D2 ag-2: -3.5

How did NC(N)=Nc1cc2ccccc2c2ccccc12 do in these assays?
D2 antagonist: 37.5*; D2 PAM-1: -19.7; D2 ag-1: 67.8*

What do the screens show for `COc1ccc(OC(=O)c2nc(SCc3ccccc3C)ncc2Cl)cc1`?
D2 PAM-1: -8.2; D2 ag-1: 1.1

How did CCS(=O)(=O)N1CCC(C(=O)Nc2ccc3c(c2)CCC3)CC1 do in these assays?
D2 antagonist: -4.4; D2 PAM-1: 0.8; D2 PAM-2: -5.4; D2 ag-1: 4.6; D2 ag-2: -6.9

What do the screens show for `C=CCC(NCc1ccccc1)c1ccco1` (configuration not stated)?
D2 antagonist: -12.8; D2 PAM-1: 40.7*; D2 PAM-2: 1.7; D2 ag-1: 0.1; D2 ag-2: -3.0

What do the screens show for `O=C(NC1CCCC1)C(c1ccc(Cl)cc1)N1CCOCC1` (configuration not stated)?
D2 antagonist: 32.0*; D2 PAM-1: -2.5; D2 PAM-2: -5.8; D2 ag-1: -0.9; D2 ag-2: -5.7

How did Cc1ccc(C)c(NC(=O)c2ccc3nc(CCc4ccccc4)oc3c2)c1 do in these assays?
D2 PAM-1: -17.0; D2 ag-1: 0.8

What do the screens show for `CCCCOC(=O)c1ccc(Nc2nc3ccc(C(=O)c4ccccc4)cc3n3cnnc23)cc1`?
D2 PAM-1: -3.1; D2 ag-1: 0.2

What do the screens show for `COc1ccc(CCNC(=O)c2ccc3c(c2)CCN3S(=O)(=O)c2ccccc2)cc1OC`?
D2 PAM-1: 9.9; D2 ag-1: 0.1

Results for Cc1ccc(NC(=O)CSc2nncs2)cc1Cl ?
D2 antagonist: 47.8*; D2 PAM-1: -19.5; D2 PAM-2: -19.0; D2 ag-1: 3.5; D2 ag-2: -1.8

Results for CC(O)(CS(=O)(=O)c1ccc(Br)cc1)c1ccccc1 (configuration not stated) ?
D2 antagonist: 31.2*; D2 PAM-1: -8.0; D2 PAM-2: 4.2; D2 ag-1: 0.0; D2 ag-2: 6.9

How did COC(=O)c1cc(C(=O)OCC(=O)NNC(=O)c2cccs2)cc([N+](=O)[O-])c1 do in these assays?
D2 antagonist: -5.8; D2 PAM-1: -10.3; D2 PAM-2: 71.0*; D2 ag-1: 0.1; D2 ag-2: 8.1
